Most compounds without a hit are left out; they make up all but 4.9% or so of the library.
tim23-1 inh – tim23-1 yeast growth inhibition. S. cerevisiae tim23-1 growth, BacTiter-Glo luminescence, 24 h. inhibition, % at 20 µM. actives 1.3% (n = 330,000);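 active = growth inhibition of the mutant yeast at or above 50%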;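 also: temperature-sensitive mutant grown at 25 °C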
SKKanGAS inh – SKKanGAS growth inhibition; actives 1.3% (n = 300,000); inhibition, % at 7.5 µM; S. pyogenes SKKanGAS, kanamycin growth, BacTiter-Glo, 6 h; AID 1662;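 active = mean replicate score, as percent of positive control median, at least 50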;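 also: strain carries kanamycin resistance gene driven by streptokinase promoter and grows in 40 µg/ml kanamycin; loss of luminescence reflects streptokinase promoter inhibition or plain growth inhibition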
NALP3 yeast inh – blocks the NALP3 inflammasome reconstituted in yeast; Yeast reconstituted NLRP3/ASC/caspase-1, beta-gal luminescence, 24 h; inhibition, % at 10 µM; actives 0.39% (n = 330,000);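 active = inhibition of 50% or more; inactive = inhibition below 50%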
TIM10 inh – TIM10 yeast growth inhibition | S. cerevisiae TIM10 strain growth, BacTiter-Glo luminescence, 24 h | actives 1.4% (n = 330,000) | AID 463195 | inhibition, % at 10 µM;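 active = inhibition of 40% or more at the single tested concentration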;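 also: wild-type TIM10 isogenic control strain grown at permissive 25 °C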
tim10-1 inh – tim10-1 yeast growth inhibition; actives 2.2% (n = 330,000); inhibition, % at 20 µM; S. cerevisiae tim10-1 ts strain growth, BacTiter-Glo, 24 h;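 active = inhibition of at least 40%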;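 also: mutant grown at 25 °C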
NALP1 yeast inh – blocks the NALP1 inflammasome reconstituted in yeast | AID 2071 | S. cerevisiae NALP1/ASC/caspase-1 growth, X-gal OD620, 72 h | inhibition, % at 10 µM | actives 0.61% (n = 280,000); in the data active = inhibition mostly above about 24%, no sharp cut-off; inactive = mostly below about 32%
tim10-1 confirm – tim10-1 yeast growth inhibition, confirmed | actives 56% (n = 7,400) | inhibition, % at 20 µM | S. cerevisiae tim10-1 ts strain growth, BacTiter-Glo, 24 h | shares compounds with tim10-1 inh;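 active = inhibition of yeast growth at or above a set limit in either of two repeat tests at 20 µM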;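 also: tim10-1 mutant grown at permissive 25 °C to find synthetic lethal compounds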
tim10 confirm – confirmation of TIM10 yeast growth inhibitors; inhibition, % at 10 µM; actives 63% (n = 4,600); shares compounds with TIM10 inh; S. cerevisiae tim10 strain growth, BacTiter-Glo luminescence, 24 h; AID 463215;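 active = inhibition of yeast growth at or above a set limit in either of two replicates at 10 µM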; also: this counterscreen used the strain with wild-type TIM10
A number is an active result; n = inactive; u = inconclusive; x = not tested or not shown.

SMILES | tim23-1 inh | SKKanGAS inh | NALP3 yeast inh | TIM10 inh | tim10-1 inh | NALP1 yeast inh | tim10-1 confirm | tim10 confirm
Cc1c(Cl)cccc1N(CC(=O)NC(C)c1ccccc1)S(C)(=O)=O (stereo not given) | n | n | n | n | n | n | x | x
CC1N(C(=O)N2CCOCC2)CCN1S(=O)(=O)c1ccc(Cl)cc1 (stereo not given) | n | n | n | n | n | n | x | x
CC1Cc2ccccc2N1C(=S)NC(=O)c1ccc(Cl)cc1Cl (stereo not given) | n | 61 | n | 50 | 44 | n | 46 | n
Cc1ccc(S(=O)(=O)Nc2c(C)nc3nc(C)[nH]n3c2=O)cc1 | n | n | n | n | n | n | x | x
O=C(NCc1nnnn1-c1ccc(F)c(F)c1)c1ccc2c(c1)OCO2 | n | n | n | n | n | x | x | x
CC(C)(C)C(Cn1ccnc1)NC(=O)c1ccc2nc(C3CC3)oc2c1 (stereo not given) | n | n | n | n | n | n | x | x
Cc1ccc(N(CC(=O)Nc2cc(C)cc(C)c2)S(=O)(=O)c2c(C)noc2C)cc1 | n | n | n | n | n | n | x | x
S=C(NCc1cccs1)Nc1cccc(Cl)c1 | n | n | n | 47 | 45 | n | 34 | 43
Cc1cccc(-c2n[nH]c(=S)n2/N=C/c2ccc(C)o2)c1 | n | n | n | n | n | n | x | x
CCN1C(=O)/C(=C\c2nc3ccccc3c(=O)n2-c2ccccc2)c2ccccc21 | n | n | n | 43 | 42 | n | 33 | n
CCOC(=O)C1CCN(S(=O)(=O)c2cccc(-c3cn4cccc(C)c4n3)c2)CC1 | n | x | n | 50 | 55 | n | n | n
COC1=C(c2ccccc2)C(=O)c2ccccc2C1=O | n | x | n | 88.8 | 80.1 | n | 72.0 | 90.5
O=C(Nc1cccc(Cl)c1N1CCCC1)c1ccc([N+](=O)[O-])o1 | n | x | n | 40 | 47 | n | 41 | n
N/C(=N\OC(=O)Cc1ccc(-c2ccccc2)cc1)c1ccccn1 | n | n | n | 52.5 | 53.7 | n | 50.0 | n
CC(=O)c1ccc(NC(=O)c2ccc([N+](=O)[O-])o2)cc1 | n | n | n | 81 | 57 | n | 43 | 90
CCCCN1/C(=C/c2cccc[n+]2C)Sc2cc(NC(C)=O)ccc21 | n | n | n | n | n | n | x | x
Cc1nc([N+](=O)[O-])c(Br)n1CC(=O)c1ccc2ccccc2c1 | n | n | n | 54.3 | 59.2 | n | 66.7 | 55.0
CC(C)c1ccc(N2C(=O)CC(Sc3ncn[nH]3)C2=O)cc1 (stereo not given) | n | n | n | 69.3 | 45.6 | 101.3 | 51.9 | 62.5
Cc1nc(N)sc1-c1csc(Nc2cccc(O)c2)n1 | n | n | n | n | n | n | x | x
CCOc1cc2c3c(c1)C1(Nc4ccccc4S1)C(=O)N3C(C)(C)CC2C (stereo not given) | n | n | n | 47 | 49 | n | 48 | 32
CC1CCN(C(=O)/C(=C/c2ccccc2Cl)c2ccccc2)CC1 | n | n | n | 41 | 41 | n | n | n
COc1ccc(CCNC(=O)[C@H](CC(C)C)NC(=O)N2CCn3c2nc2ccccc23)cc1OC | n | n | n | n | n | n | x | x
Cc1nc([N+](=O)[O-])c(Br)n1CC(=O)c1ccc(Br)cc1 | n | n | n | n | 48.1 | n | 35.0 | 39.6
CCOC(=O)N1CCN(C(=S)NC(=O)c2c(-c3c(Cl)cccc3Cl)noc2C)CC1 | n | n | n | n | n | n | x | n
COc1ccc(CCNC(=O)Nc2ccccc2[N+](=O)[O-])cc1 | n | n | n | n | n | n | x | x
CCn1c(C)c(/C=N/Nc2nc3ccccc3s2)c2ccccc21 | n | n | n | 43 | 48 | n | n | n
FC(F)(F)c1cccc(NC(=S)Nc2ccc(Cl)cc2Cl)c1 | n | u | n | 62.3 | 69.6 | n | 46.7 | 50.6
Cc1ccccc1CS(=O)(=O)c1nnc([C@H](CC(C)C)NC(=O)OC(C)(C)C)o1 | n | n | n | 57 | 65 | n | 48 | 49
CCN(CC)S(=O)(=O)c1ccc(N2CCOCC2)c(NC(=O)COc2ccccc2C)c1 | n | x | n | n | n | x | x | x

Compound activity deposited in PubChem BioAssay by several laboratories.
